Experimental data published in PubChem BioAssay (NCI).
The panel holds about 83,000 compounds, 20% with a hit somewhere; the sample as a whole holds those more often.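 Method: cells in 96-well plates; compound added at one concentration; 48 h incubation; percent growth measured; values under 10 scored active.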 A number with no mark means an inactive call. Active and inactive are the calls of the source.

Assays:
Assay in all cases: NCI-60 one-dose screen, 48 h (100 = growth as untreated, 0 = no growth, -100 = all killed)
Conditions in all cases: 10 µM unless noted
[1] = test system: RPMI-8226 leukemia
[2] = test system: OVCAR-8 ovarian
[3] = test system: OVCAR-5 ovarian
[4] = test system: OVCAR-4 ovarian
[5] = test system: SK-OV-3 ovarian
[6] = test system: IGROV1 ovarian
[7] = test system: OVCAR-3 ovarian
[8] = test system: HS 578T breast
[9] = test system: NCI/ADR-RES ovarian
[10] = test system: T-47D breast
[11] = test system: BT-549 breast
[12] = test system: MDA-MB-435 melanoma
[13] = test system: SW-620 colon
[14] = test system: MCF7 breast
[15] = test system: HCT-116 colon
[16] = test system: HCC-2998 colon
[17] = test system: KM12 colon

Compound | growth [1] | growth [2] | growth [3] | growth [4] | growth [5] | growth [6] | growth [7] | growth [8] | growth [9] | growth [10] | growth [11] | growth [12] | growth [13] | growth [14] | growth [15] | growth [16] | growth [17]
COCN1CCC2N(COC)CCC3N(COC)CCC1N23 (stereo unspecified) | 118% | 99% | 103% | 110% | 101% | 126% | 116% | 124% | 108% | 99.6% | 108% | 110% | 114% | 99.4% | 101% | 100% | 106%
Cc1cc(/C=C\c2ccc3ccccc3[n+]2C)c(O)c2ncccc12 | 14% | 6.2% (active) | 23.9% | 7.86% (active) | 20.9% | -1.34% (active) | 25.8% | 32.9% | 32.4% | 18% | -19.4% (active) | 6.21% (active) | 15.1% | 5.19% (active) | -8.95% (active) | -3.25% (active) | 13.7%
CCCCCCCCCCCCCCCCCC1=NCCN1CCOC1=C(Cl)C(=O)c2ccccc2C1=O | 33.1% | 75% | 115% | -5.67% (active) | 99.9% | 67% | 23.4% | 90.1% | 81.7% | 12.6% | 68% | 95.5% | 7.23% (active) | 65.6% | 43.6% | 100% | 51%
COc1cccc(-c2nc3sccn3c2-c2ccnc(NCCNS(=O)(=O)c3cccc(F)c3)c2)c1 | -25.3% (active) | 12.7% | 71.4% | 21.5% | 45.9% | 31.6% | 36.7% | 27.9% | 12.6% | -2.17% (active) | -6.02% (active) | 43.8% | 51.9% | 37.7% | 24.5% | 52% | 27.3%
CCCCCCCOc1c(OC)cc(C2CC(=O)Nc3c2c(C)nn3-c2nc3ccccc3[nH]2)cc1OC (stereo unspecified) | 8.24% (active) | -19.4% (active) | 9.97% (active) | -11.8% (active) | -51.3% (active) | 2.58% (active) | -67.1% (active) | -19.8% (active) | 13.7% | 11.8% | 6.89% (active) | -27.6% (active) | 3.05% (active) | 6.22% (active) | 4.4% (active) | 79.2% | 1.11% (active)
c1coc(-c2c3ccc(=[N+]4CCCCC4)cc-3oc3cc(N4CCCCC4)ccc23)c1 | -42.7% (active) | -61% (active) | -91.8% (active) | -41.9% (active) | -95.2% (active) | -67.5% (active) | -99.2% (active) | -35.6% (active) | -60.2% (active) | -50.4% (active) | -82.8% (active) | -68.1% (active) | -80% (active) | -69.7% (active) | -95.2% (active) | -96.5% (active) | -93.3% (active)
CCc1ccccc1-n1c(-c2ccc(Cl)cc2)cc(-c2ccc(Cl)cc2)c(C#N)c1=O | 49.3% | 88.9% | 92.2% | 85.9% | 96.5% | 96.1% | 87.7% | 88.4% | 81.7% | 78.6% | 93.7% | 82.8% | 88.9% | 61.7% | 69.8% | 101% | 82.9%
O=C1/C(=C\c2cccnc2)SC(=S)N1CCc1ccc(O)cc1 | 16.7% | 62.6% | 58.8% | 64% | 96.4% | 62.9% | 35.7% | 74.7% | 47.9% | 37.6% | 72.2% | 22.4% | 44.4% | 30.3% | 15% | 72.1% | -3.09% (active)
COc1ccc(N=Nc2ccc(O)c(=O)cc2)cc1 | 9.86% (active) | 9.87% (active) | 47.8% | 31.8% | 16.5% | 15.1% | 16.2% | 30.7% | -29% (active) | -0.237% (active) | 22% | 25.1% | 21.7% | 5.65% (active) | 24.7% | 36.2% | 18.2%
Cc1ccc(N2CCN(C(=S)c3cccs3)CC2)cc1 | 95.6% | 100% | 96.8% | 107% | 106% | 99.3% | 113% | 124% | 112% | 86.2% | 74.2% | 109% | 108% | 89.3% | 93.2% | 94.3% | 113%
NC1=NCc2nc3ccccc3c(=O)n2C1 | 79.1% | 102% | 85.8% | 106% | 117% | 101% | 101% | 111% | 96.8% | 113% | 113% | 100% | 103% | 105% | 101% | 88.8% | 100%
Cc1ccc(C(=O)CSc2nc(-c3ccc(Br)cc3)c(C#N)c(=O)[nH]2)cc1 | 101% | 88.8% | 105% | 85.9% | 104% | 99.3% | 99.7% | 93% | 97.5% | 93% | 94% | 93.2% | 92.2% | 101% | 95.9% | 101% | 97.4%
O=C1/C(=C2/C=Nc3ccccc32)N(O)c2ccccc21 | 38.9% | 62.1% | 78.2% | 50% | 98.8% | 48.1% | 34.8% | 87.7% | 55.2% | 19.5% | 78.1% | -95.3% (active) | 75.4% | 40.3% | 49.8% | 113% | 73.1%
Cc1ccc(/C=C/c2c(C(=O)/C=C/c3ccc(C(F)(F)F)cc3)c(C)nc3ccccc23)cc1 | -26.8% (active) | 4.18% (active) | -39.6% (active) | -74.1% (active) | -47.5% (active) | -80.1% (active) | -86.3% (active) | -13.2% (active) | -0.26% (active) | -13.1% (active) | -30.6% (active) | -87.9% (active) | -43.2% (active) | -14.4% (active) | -56.8% (active) | -74.3% (active) | -70% (active)
COc1ccc(OC)c(-c2c(C#N)c(-c3ccc(Cl)cc3)nc3c2c(-c2ccccc2)nn3-c2ccccc2)c1 | 95.8% | 101% | 101% | 102% | 100% | 108% | 107% | 100% | 99.6% | 90.3% | 101% | 103% | 98.6% | 90.7% | 93.8% | 108% | 99.2%
Cc1c(C(=O)NC(Cc2ccccc2)C(O)C(=O)NCc2ccc(F)cc2)[nH]c2ccccc2c1=O (stereo unspecified) | 105% | 103% | 91% | 107% | 104% | 103% | 114% | 99% | 107% | 102% | 108% | 101% | 114% | 104% | 104% | 118% | 102%
COc1ccc(C2C(c3nn[nH]n3)=C(N)Oc3c2ccc2ccccc32)cc1 (stereo unspecified) | 66.5% | 83.8% | 104% | 83.7% | 79.5% | 53.6% | 64.7% | 76.4% | 28.3% | 64.4% | 72% | -26.6% (active) | 29.3% | 33.1% | 55.7% | 97.7% | 50.2%
COc1cc2nc(Cl)nc(Nc3ccc(S(=O)(=O)Nc4nccs4)cc3)c2cc1OC | 107% | 97.3% | 111% | 103% | 101% | 107% | 116% | 99.5% | 104% | 94.3% | 95.1% | 106% | 105% | 103% | 95% | 72.9% | 112%
